In assay [1] the test system is Wnt5a (protein binding on small-molecule microarray). The experiment in a line: Wnt5a binders on small-molecule microarray, primary screen, biophysical, 635/667 nm fluorescence (AID 1142).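 Also: fluorescence read at 667 nm with signal to noise per printed feature.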 The settings on record: 635 nm fluorescence, higher = more signal.
Assay [2] can be described thus: cell viability in Huh7 cells, primary screen, cytotoxicity control for HCV replication inhibitor project, CellTiter-Glo luminescence, basal, 48 h (AID 1143).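 Also: Huh7 hepatoma cells carrying a hepatitis C replication reporter with no stimulus; test concentration not given here.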 The following applies: Huh7 HCV replicon, higher = more signal, called active from +8 up or from −8 down. In general terms: In ATP-based viability assays light output follows the ATP content of the culture.
Assay [3] is described as follows: P. aeruginosa biofilm formation inhibitors, primary screen, PAO1 strain, BacTiter-Glo luminescence, LB-PBS (AID 1144). The following applies: 12 h, higher = more signal.
Assay [4] is described as follows: CREB reporter modulators without forskolin, primary screen, cell-based, PC12, CRE-LacZ reporter, unstimulated (AID 1145). The settings on record: no forskolin, luminescence, 4.5 h, higher = more signal, called active from +8 up or from −8 down.
Assay [5] in a line: CREB reporter modulators under forskolin, primary screen, cell-based, PC12, CRE-LacZ reporter, forskolin-stimulated (AID 1146).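 Also: PC12 cells with 6xCRE LacZ reporter stimulated by forskolin 10 µM; beta-galactosidase reporter signal reflecting CREB driven transcription.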 The following applies: luminescence, 4.5 h, higher = more signal, called active from +8 up or from −8 down.
Assay [6] addresses Streptavidin (Streptomyces avidinii) (UniProt P22629). As to the kind of experiment: streptavidin binders on small-molecule microarray, primary screen, artefact control for SMM compound annotation, biophysical, 635/667 nm fluorescence (AID 1147).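 Also: signal reflects streptavidin binding to arrayed compounds as a control protein.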 The following applies: streptavidin binding, higher = more signal.
Assay [7] can be described thus: small-molecule binders of probe aInhba, primary screen, biochemical, small-molecule microarray, 635/667 nm fluorescence (AID 1148).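 Also: score merges 667nm spot fluorescence with signal-to-noise for antibody binding to printed compounds.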 The following applies: higher = more signal.
The target of assay [8] is Torsin-1A (Homo sapiens) (UniProt O14656). The experiment in a line: torsin A binders from cell lysate, primary screen, small-molecule microarray, wild-type, 635/667 nm (AID 1149). The settings on record: COS7 hTOR1A-WT lysate, 635 nm fluorescence, higher = more signal.
For assay [9] the target is unchanged. As to the kind of experiment: small-molecule binders of mutant TOR1A in lysate, primary screen, cell lysate, small-molecule microarray, COS7 lysate, 635/667 nm fluorescence (AID 1150).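 Also: score pools 667 nm emission and signal to noise measuring lysate protein binding.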 The following applies: COS7 hTOR1A mutant lysate, 635 nm fluorescence, higher = more signal.
The subject of assay [10] is Sonic hedgehog protein (Shh). As to the kind of experiment: small-molecule binders of Shh protein, primary screen, biochemical, small-molecule microarray, 635/667 nm fluorescence (AID 1151).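 Also: Shh protein binding to compounds spotted on small-molecule microarray slides; score combines spot fluorescence intensity with signal-to-noise across triplicate slides.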 The settings on record: small-molecule microarray binding, 635 nm fluorescence; higher = more signal.

The source made the active and inactive calls. Unless noted, no rule for the calls is given here.

Chain of Torsin-1A (Homo sapiens) (O14656 whole entry, looked up): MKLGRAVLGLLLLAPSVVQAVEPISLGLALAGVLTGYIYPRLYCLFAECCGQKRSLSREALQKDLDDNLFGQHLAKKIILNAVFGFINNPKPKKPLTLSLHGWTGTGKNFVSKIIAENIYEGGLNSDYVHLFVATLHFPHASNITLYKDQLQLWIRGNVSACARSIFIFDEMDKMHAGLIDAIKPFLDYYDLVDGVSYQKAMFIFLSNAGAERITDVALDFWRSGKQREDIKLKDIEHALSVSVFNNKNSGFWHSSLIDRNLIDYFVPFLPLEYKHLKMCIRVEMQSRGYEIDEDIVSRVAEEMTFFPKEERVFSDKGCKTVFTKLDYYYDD
Chain of Streptavidin (Streptomyces avidinii) (P22629 whole entry, looked up): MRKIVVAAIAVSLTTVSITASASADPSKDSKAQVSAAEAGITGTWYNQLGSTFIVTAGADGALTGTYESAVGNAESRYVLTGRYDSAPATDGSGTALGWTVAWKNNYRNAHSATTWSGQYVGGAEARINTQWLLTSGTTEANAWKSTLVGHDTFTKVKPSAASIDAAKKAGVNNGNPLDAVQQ

On to `C[C@@H](OCc1ccccc1)C1NC(=O)[C@@]23C(=O)N[C@@H](Cc4ccccc4)C2[C@H](C)[C@@]2(C)O[C@H]2C3/C=C/C/C=C\CNC(=O)CNC1=O` (stereo not given in full), for which the composite z-score in assay [1] is -0.556; in assay [6], -0.918; in assay [7], -0.105; with Torsin-1A (Homo sapiens) [8], 0.333; in the assay with Torsin-1A (Homo sapiens) [9] it was -0.104; in assay [10], 1.24. Moreover, the z-score in assay [2] was -2.16 (inactive); in [3] it was -0.295 (inactive); in assay [4], -0.962 (inactive); in [5], -0.88 (inactive).

Regarding `CCOC(=O)C[C@H]1[C@H](OC(=O)c2ccc(-c3ccccc3)cc2)[C@@H](NC(=O)C2CCCCC2)c2cc(OCCCO)ccc2N1C(=O)c1ccccc1`, the composite z-score is 0.0722 in assay [1]; 0.947 in [6]; -0.133 in assay [7]; -0.0488 with Torsin-1A (Homo sapiens) [8]; 0.221 with Torsin-1A (Homo sapiens) [9]; 0.957 in assay [10]. The z-score was -0.0788 (inactive) in [2], -0.376 (inactive) in assay [3], -0.0247 (inactive) in assay [4] and 0.178 (inactive) in assay [5].

For the compound `COCCOC(=O)N1C(=O)[C@@]2(c3cc(C#CCC(C(=O)OC)C(=O)OC)ccc31)[C@H](c1ccc(OCCO)cc1)N1[C@H](c3ccccc3)[C@H](c3ccccc3)OC(=O)[C@H]1[C@@H]2C(=O)N1CCN(c2ncccn2)CC1`, the composite z-score in assay [1] worked out at 0.672; in [6], 0.945; in assay [7], 0.122; with Torsin-1A (Homo sapiens) [8], 1.19; with Torsin-1A (Homo sapiens) [9], 0.6; in assay [10], 2.09. Also, the z-score in assay [2] is -4.96 (inactive); in [3], -1.65 (inactive); in assay [4] it was -1.42 (inactive); in assay [5], -0.912 (inactive).

Consider `CN1C(=O)[C@@]2(CCS(=O)(=O)c3ccccc3)N=C(c3ccc(OCCCO)cc3)O[C@H]2c2ccccc21`, for which the composite z-score in [1] was 0.388; in [6], 1.8; in assay [7] it was -0.0384; in the assay with Torsin-1A (Homo sapiens) [8], 1.55; with Torsin-1A (Homo sapiens) [9], 0.397; in assay [10], 0.203. Moreover, the z-score in [2] is -4.49 (inactive); in assay [3], -0.413 (inactive); in [4], 0.0918 (inactive); in assay [5], -0.196 (inactive).

In the case of `COc1ccc([Si](C)(C)[C@H]2[C@H](CCn3cc([C@H](O)c4ccccc4)nn3)O[C@@]3(C(=O)N(Cc4ccc(N5CCC5=O)cc4)c4ccccc43)[C@@H]2C)cc1`, the composite z-score in assay [1] was 0.826; in assay [6], -0.503; in assay [7] it was -0.128; with Torsin-1A (Homo sapiens) [8] it was 0.441; with Torsin-1A (Homo sapiens) [9], 0.489; in assay [10], 1.83. For the same compound, the z-score in [2] is -3.89 (inactive); in assay [3], 0.572 (inactive); in assay [4], 0.31 (inactive); in assay [5], -1.05 (inactive).

`CC(CO)N1C(=O)[C@@H]2C3C(=O)OCCC/C=C\[C@H]3OC23C=CCN(Cn2nnc4ccccc42)C(=O)[C@@H]13` (stereo not given in full): the composite z-score in assay [1] is -0.275; in [6], -0.521; in assay [7], -0.024; with Torsin-1A (Homo sapiens) [8], -1.02; with Torsin-1A (Homo sapiens) [9], -0.296; in assay [10] it was 0.276. In addition, the z-score in assay [2] is 0.39 (inactive); in assay [3] it was -1.36 (inactive); in assay [4], -0.358 (inactive); in assay [5], -0.691 (inactive).

As to `O=C1O[C@@H](c2ccccc2)[C@@H](c2ccccc2)N2[C@@H](c3ccc(O)cc3)[C@]3(C(=O)Nc4ccccc43)[C@@H](C(=O)Nc3nc4ccccc4s3)[C@H]12`, the composite z-score was 1.09 in [1]; 0.243 in [6]; -0.128 in [7]; 0.0151 in the assay with Torsin-1A (Homo sapiens) [8]; 0.325 in the assay with Torsin-1A (Homo sapiens) [9]; 0.183 in assay [10]. Moreover, the z-score in [2] is -4.19 (inactive); in assay [3], -1.87 (inactive); in [4], 0.389 (inactive); in assay [5], -0.0768 (inactive).

Take `C=CC1c2cc(O)c(OC)cc2CCN1Cc1sc2ccccc2c1Cl` (stereo not given): the composite z-score is 0.252 in assay [1]; 1.57 in assay [6]; -0.295 in [7]; -0.425 with Torsin-1A (Homo sapiens) [8]; 0.257 in the assay with Torsin-1A (Homo sapiens) [9]; -0.0808 in assay [10]. Moreover, the z-score in [2] was -3.81 (inactive); in assay [3], 1.39 (inactive); in assay [4], -0.114 (inactive); in assay [5], 1.7 (inactive).

On to `CCCC=C(CCC)[C@@H](NP(=O)(c1ccccc1)c1ccccc1)c1ccc(C(F)(F)F)cc1`, for which the composite z-score in [1] was 0.71; in assay [6], 0.0838; in assay [7] it was -0.0833; with Torsin-1A (Homo sapiens) [8] it was 0.316; in the assay with Torsin-1A (Homo sapiens) [9], 0.0932; in assay [10], -0.395. Also, the z-score in assay [2] was -0.407 (inactive); in assay [3] it was 0.592 (inactive); in [4], 0.0041 (inactive); in assay [5], 0.0568 (inactive).

On to `C=CCOC(=O)[C@@H]1[C@H]2C(=O)O[C@H](c3ccccc3)[C@H](c3ccccc3)N2[C@H](c2ccc(OCCOC(=O)[C@H]3C[C@H]4C(=O)N[C@@H](CCCC[N+](C)(C)C)C(=O)N4[C@H]3c3ccc(O)cc3)cc2)[C@@]12C(=O)Nc1ccc(I)cc12`, for which the composite z-score stood at 0.568 in assay [1]; 0.0658 in assay [6]; 0.0982 in [7]; 0.636 with Torsin-1A (Homo sapiens) [8]; 0.644 with Torsin-1A (Homo sapiens) [9]; 2.15 in assay [10]. For the same compound, the z-score was -0.449 (inactive) in assay [2], -0.0678 (inactive) in assay [3], 0.277 (inactive) in [4] and -0.391 (inactive) in assay [5].

Regarding `O=C1O[C@@H](c2ccccc2)[C@@H](c2ccccc2)N2[C@@H](c3ccccc3OCCO)[C@]3(C(=O)Nc4ccc(C#CCCO)cc43)[C@@H](C(=O)Nc3nc4ccccc4s3)[C@H]12`, the composite z-score in assay [1] turned out to be 0.559; in [6] it was 1.39; in assay [7] it was 0.269; in the assay with Torsin-1A (Homo sapiens) [8], 0.515; in the assay with Torsin-1A (Homo sapiens) [9] it was 0.585; in assay [10], 1.36. Also, the z-score in [2] was -0.975 (inactive); in [3], -0.562 (inactive); in assay [4] it was -0.671 (inactive); in [5], 0.308 (inactive).

Consider `CC1CC/C=C\[C@H]2OC34C=CCN(CCN5CCOCC5)C(=O)[C@H]3N(CCO)C(=O)[C@@H]4C2C(=O)O1` (stereo not given in full), for which the composite z-score in assay [1] was -0.249; in assay [6], -0.638; in [7], -0.178; with Torsin-1A (Homo sapiens) [8], 0.161; in the assay with Torsin-1A (Homo sapiens) [9] it was 0.213; in [10], -0.636. In addition, the z-score is -0.894 (inactive) in [2], 0.463 (inactive) in assay [3], -0.216 (inactive) in assay [4] and -0.626 (inactive) in assay [5].

Turning to `COc1ccc([Si](C)(C)[C@@H]2[C@@H](CCn3cc([C@H](O)c4ccccc4)nn3)O[C@]3(C(=O)N(Cc4ccc(N5CCOC5=O)cc4)c4ccccc43)[C@H]2C)cc1`, the composite z-score is 0.127 in assay [1]; 0.204 in assay [6]; -0.128 in assay [7]; 1.15 with Torsin-1A (Homo sapiens) [8]; 1.14 with Torsin-1A (Homo sapiens) [9]; 1.85 in assay [10]. Besides, the z-score was -3.81 (inactive) in [2], -0.41 (inactive) in [3], -0.0533 (inactive) in assay [4] and -0.0224 (inactive) in assay [5].

(Values after PubChem BioAssay.)
